Inconclusive results are not listed. A call without a number means that no potency is given here. Calls of active or inactive are those of the source. The call rests on the fitted dose curve; in most records, active means well fitted curve in the direction sought with a large enough effect in the repeat runs; inconclusive means weak or mixed curves; inactive means no such curve, though single readings can be large; an effect the other way counts as inactive or inconclusive.

The source of these data is PubChem BioAssay (Tox21).

The first assay in a line: qHTS assay to identify small molecule antagonists of the TGF-beta/Smad signaling pathway - cell viability counter screen (AID 1346824). Further: nearly all actives have a fitted effect of over 50% in size. To be noted: SBE-bla HEK293T viability, CellTiter-Glo luminescence; series mostly up to 76.8 µM. The essentials:
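SBE-bla HEK 293T cells, incubated overnight, then compound plus 0.25 ng/mL TGF-beta1 (stock added) for 5 hr at 37 C. Viability was read in the same wells by CellTiter-Glo luminescence after 30 min at room temperature.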
As for `COC(=O)C1=C(C)NC(C)=C(C(=O)OCCc2ccc(N3CCN(C(c4ccccc4)c4ccccc4)CC3)cc2)C1c1cccc([N+](=O)[O-])c1` (stereo unspecified), the Potency entry was “inactive”. On the same count and under the same terms, the same measure for `CCCCCCCCCCCCCCCC(=O)OC[C@H](O)[C@H]1OC(=O)C(O)=C1O`: “inactive”.

Turning to `COc1cc(-c2ccc(N=C=O)c(OC)c2)ccc1N=C=O`, the Potency entry was “inactive”. As for `CNC(=O)c1ccccc1`, the Potency result was “inactive”. `O=C(O)c1c(Cl)cccc1Cl`: the Potency result is “inactive”.

In the case of `CCCCCCCCCCCCCCCS(=O)(=O)Oc1ccccc1`, the Potency entry is “inactive”. Same read-out and setting: next, `C1CCCC1`: “inactive”; `NNc1nc(-c2ccc(N)cc2)cs1`: “inactive”. Turning to `O=c1cccccc1O`, the Potency result was “inactive”. With `Nc1c(Cl)cc(Cl)cc1Cl`, the Potency entry is “inactive”. Consider `Cc1cccc(S(=O)(=O)O)c1C`, for which the Potency result was “inactive”. With `CCCCCCCC(=O)[O-].CCCCCCCC(=O)[O-].[Zn+2]`, the Potency entry is “inactive”. The same measure, in the same setting: next, `Cc1ccc(O)c2ncccc12`: “inactive”; `CCCCCOc1ccccc1/C(=C\SC)n1ccnc1`: “inactive”; `C/C=C(\C)C(=O)OCc1ccccc1`: “inactive”. On the same count and under the same terms, next, `CSc1cnc(C)cn1`: “inactive”. Turning to `O=C(O)c1ccc(Cl)c(Cl)c1`, the Potency entry was “inactive”. Same read-out and setting: the same measure for `CN(C)CCCOC1(Cc2ccccc2)CCCCCC1`: “inactive”; for `CCOC(=O)O[C@]1(C(=O)OCCl)CC[C@H]2[C@@H]3CCC4=CC(=O)C=C[C@]4(C)[C@H]3[C@@H](O)C[C@@]21C`: “inactive”.

`O=CC=C(c1ccccc1)c1ccccc1`: the Potency entry was “inactive”. On the same count and under the same terms, the same measure for `CC(=O)SC[C@@H](Cc1ccccc1)C(=O)NCC(=O)OCc1ccccc1`: “inactive”; for `Cc1cc(O)c(Cl)c(C)c1Cl`: “inactive”. As for `O=C(c1ccc(O)cc1O)c1ccc(O)cc1O`, the Potency entry is “inactive”. For `Oc1ccc2c(c1)-c1ccccc1C2`, the Potency result was “inactive”.

Consider `CC(C)=CCOc1ccc(/C=C/C(=O)c2ccc(OCC=C(C)C)cc2OCC(=O)O)cc1`, for which the Potency result was “inactive”. Regarding `CC(C)(C)C(=O)OCOC(=O)[C@@H]1N2C(=O)[C@@H](NC(=O)[C@H](N)c3ccccc3)[C@H]2SC1(C)C`, the Potency entry was “inactive”. Consider `c1ccc(CSCc2ccccc2)cc1`, for which the Potency entry is “inactive”.

A short description of another assay: qHTS assay to identify small molecule agonists of the TGF-beta/Smad signaling pathway - cell viability counter screen (AID 1346829). Further: nearly all actives have a fitted effect of over 45% in size. Further: potency means the concentration at half of the fitted maximal effect. As to conditions: SBE-bla HEK293T viability, CellTiter-Glo luminescence, 5 h; series mostly up to 76.8 µM. The essentials:
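Luminescence from CellTiter-Glo, read after a 30 min room-temperature incubation, gives cell viability of SBE-bla HEK 293T cells treated 5 hr with compounds at 37 C.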
As to `CCC(Cl)C(Cl)C(Cl)CC(Cl)C(Cl)C(C)Cl` (stereo unspecified), the Potency entry was “inactive”.

`COC(=O)C1=C(C)NC(C)=C(C(=O)OCCc2ccc(N3CCN(C(c4ccccc4)c4ccccc4)CC3)cc2)C1c1cccc([N+](=O)[O-])c1` (stereo unspecified): the Potency result was “inactive”.

`CCCCCCCCCCCCCCCC(=O)OC[C@H](O)[C@H]1OC(=O)C(O)=C1O`: the Potency result is “inactive”. The same measure, in the same setting: next, `N#CSc1ccc(N)c([N+](=O)[O-])c1`: “inactive”; `COc1cc(-c2ccc(N=C=O)c(OC)c2)ccc1N=C=O`: “inactive”; `CNC(=O)c1ccccc1`: “inactive”. With `O=C(O)c1c(Cl)cccc1Cl`, the Potency entry was “inactive”. Same read-out and setting: the same measure for `NNC(=O)c1cccc(C(=O)NN)c1`: “inactive”; for `CCCCCCCCCCCCCCCS(=O)(=O)Oc1ccccc1`: “inactive”; for `C1CCCC1`: “inactive”. Consider `NNc1nc(-c2ccc(N)cc2)cs1`, for which the Potency result was “inactive”. The same measure, in the same setting: the same measure for `O=c1cccccc1O`: “inactive”; for `Nc1c(Cl)cc(Cl)cc1Cl`: “inactive”. Still for that read-out and setting: the same measure for `Cc1cccc(S(=O)(=O)O)c1C`: “inactive”.

`CCCCCCCC(=O)[O-].CCCCCCCC(=O)[O-].[Zn+2]`: the Potency entry is “inactive”. Consider `COc1cc(-c2nc(NC(=O)c3cc4cc(C)cc(C)c4n3CC(=O)O)sc2CCC2CCCCC2)c(OC)cc1Cl`, for which the Potency is 28.3 µM (active). On the same count and under the same terms, next, `Cc1ccc(O)c2ncccc12`: “inactive”; `CCCCCOc1ccccc1/C(=C\SC)n1ccnc1`: “inactive”. On the same count and under the same terms, the same measure for `C/C=C(\C)C(=O)OCc1ccccc1`: “inactive”; for `CSc1cnc(C)cn1`: “inactive”; for `O=C(O)c1ccc(Cl)c(Cl)c1`: “inactive”. `CN(C)CCCOC1(Cc2ccccc2)CCCCCC1`: the Potency entry is “inactive”. Take `CCOC(=O)O[C@]1(C(=O)OCCl)CC[C@H]2[C@@H]3CCC4=CC(=O)C=C[C@]4(C)[C@H]3[C@@H](O)C[C@@]21C`: the Potency entry is “inactive”. Still for that read-out and setting: the same measure for `CN(C)[C@@H]1C(=O)C(C(N)=O)=C(O)[C@@]2(O)C(=O)C3=C(O)c4c(O)ccc(Cl)c4[C@@H](O)[C@H]3C[C@@H]12`: “inactive”; for `O=CC=C(c1ccccc1)c1ccccc1`: “inactive”. The same measure, in the same setting: the same measure for `CC(=O)SC[C@@H](Cc1ccccc1)C(=O)NCC(=O)OCc1ccccc1`: “inactive”; for `CCCCN(CCCC)C(=O)N(CCCC)CCCC`: “inactive”. Take `Cc1cc(O)c(Cl)c(C)c1Cl`: the Potency result is “inactive”. Turning to `O=C(c1ccc(O)cc1O)c1ccc(O)cc1O`, the Potency result was “inactive”. Still for that read-out and setting: next, `Oc1ccc2c(c1)-c1ccccc1C2`: “inactive”.

For the molecule `CC(C)=CCOc1ccc(/C=C/C(=O)c2ccc(OCC=C(C)C)cc2OCC(=O)O)cc1`, the Potency entry was “inactive”. On the same count and under the same terms, next, `CCC(C)(C)C1CCCCC1OC(C)=O` (stereo unspecified): “inactive”; `CC(C)(C)C(=O)OCOC(=O)[C@@H]1N2C(=O)[C@@H](NC(=O)[C@H](N)c3ccccc3)[C@H]2SC1(C)C`: “inactive”; `c1ccc(CSCc2ccccc2)cc1`: “inactive”.
